PLK1 PBD inh – blocks phosphopeptide binding to human PLK1 polo-box domain; Plk1 PBD binding of FITC phosphopeptide, fluorescence polarization; P53350; Potency, µM, for the others: max response, negative = inhibition, hits mostly inhibitors; hit rate 2.8% among 360,000; also: series mostly up to about 57 µM; % is scaled to controls: 0 for no effect and ±100 for the full control effect; nearly all actives have a fitted effect of over 65% in size
12-LOX inh – ALOX12 (human) lipoxygenase inhibition. purified 12hLO, xylenol orange hydroperoxide absorbance. Potency, µM (highest dose often 108 µM), for the others: at the top dose activity change, negative = inhibition, usual class: inhibitors. hit rate 1.1% among 580,000. AID 1671190; also: % is scaled to controls: 0 for no effect and ±100 for the full control effect
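Hydroperoxide product was detected by ferrous iron/xylenol orange as the 573 to 405 nm absorbance ratio. Arachidonic acid at 40 uM (final) was turned over for 30 min at room temperature by 150 nM human 12hLO, pH 7.0 Hepes buffer, after 15 min compound preincubation.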
JMJD2A Tudor inh – blocks the human JMJD2A Tudor domain; hit rate 4.4% among 390,000; O75164; AlphaScreen JMJD2A-Tudor / H3K4me3 peptide binding; AID 504339; Potency, µM (series often up to 114 µM), without a hit: top-dose activity change, negative = inhibition, most hits filed as inhibitors; also: % is scaled to controls: 0 for no effect and ±100 for the full control effect; nearly all actives have a fitted effect of over 50% in size
Target sequence (O75164 whole entry, looked up, the tested form may be a part): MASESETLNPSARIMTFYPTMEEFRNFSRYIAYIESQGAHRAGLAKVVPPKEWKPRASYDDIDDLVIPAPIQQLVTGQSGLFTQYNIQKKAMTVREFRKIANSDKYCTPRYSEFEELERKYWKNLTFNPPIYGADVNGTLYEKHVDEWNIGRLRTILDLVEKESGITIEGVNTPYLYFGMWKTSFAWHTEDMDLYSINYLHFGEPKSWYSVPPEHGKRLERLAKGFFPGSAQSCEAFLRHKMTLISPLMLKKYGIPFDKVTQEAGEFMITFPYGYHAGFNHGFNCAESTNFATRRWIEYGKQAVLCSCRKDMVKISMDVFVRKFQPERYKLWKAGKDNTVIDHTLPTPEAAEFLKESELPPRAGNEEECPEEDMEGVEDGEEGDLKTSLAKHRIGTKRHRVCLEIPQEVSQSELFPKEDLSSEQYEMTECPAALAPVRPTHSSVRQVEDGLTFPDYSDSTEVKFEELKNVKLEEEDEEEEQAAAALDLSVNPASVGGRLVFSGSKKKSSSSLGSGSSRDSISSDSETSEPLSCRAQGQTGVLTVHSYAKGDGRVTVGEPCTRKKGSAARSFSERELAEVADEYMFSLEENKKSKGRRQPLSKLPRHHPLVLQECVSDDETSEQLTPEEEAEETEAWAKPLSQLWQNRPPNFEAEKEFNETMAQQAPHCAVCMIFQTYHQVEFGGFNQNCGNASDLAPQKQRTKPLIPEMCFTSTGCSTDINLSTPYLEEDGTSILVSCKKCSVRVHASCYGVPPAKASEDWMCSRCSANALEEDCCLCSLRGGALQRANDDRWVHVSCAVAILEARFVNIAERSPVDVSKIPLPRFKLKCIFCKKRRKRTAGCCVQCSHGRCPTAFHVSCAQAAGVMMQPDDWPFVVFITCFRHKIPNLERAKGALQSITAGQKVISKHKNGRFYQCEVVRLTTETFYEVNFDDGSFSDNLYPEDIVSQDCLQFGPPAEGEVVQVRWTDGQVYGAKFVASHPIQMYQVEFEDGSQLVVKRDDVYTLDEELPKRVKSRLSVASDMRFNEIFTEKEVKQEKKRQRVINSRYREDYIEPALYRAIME
BAZ2B inh – BAZ2B (human) inhibition | Q9UIF8 | AlphaScreen BAZ2B-H3K14Ac peptide displacement | Potency, µM (titrated, usually from 114 µM), for the others: at the highest dose activity change, negative = inhibition, hits mostly inhibitors | hit rate 4.4% among 360,000 | AID 504333; also: % is scaled to controls: 0 for no effect and ±100 for the full control effect; nearly all actives have a fitted effect of over 60% in size
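In this displacement format the biotinylated H3(5-23) peptide acetylated at Lys14 serves as ligand at 50 nM, with BAZ2B at 50 nM in PBS pH 7.4 containing 0.01% Tween-20. Donor and acceptor beads are 10 ug/mL final.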
HP1b binding inh – blocks HP1-beta chromodomain binding to methylated histone tails; P83916; AlphaScreen HP1-beta / biotin-H3K9me3 peptide binding; Potency, µM (top dose mostly 114 µM), for the others: top-dose activity change, negative = inhibition, actives largely listed as inhibitors; hit rate 0.56% among 390,000; AID 540317; also: nearly all actives have a fitted effect of over 70% in size
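AlphaScreen: HP1-beta (50 nM) preformed 30 min with biotin-H3(1-18)K9me3 peptide (50 nM) in PBS pH 7.4, 0.01% Tween-20. Compound added for 30 min at RT, then streptavidin donor/nickel chelate acceptor beads (10 ug/mL) for 30 min.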
G9a block – blocks human histone lysine methyltransferase G9a. G9a H3K9 monomethylation, AlphaScreen, 2 h. Potency, µM (series often up to 102 µM), without a hit: at the top dose activity, negative = inhibition, most hits filed as inhibitors. AID 504332. Q96KQ7. hit rate 8.8% among 350,000; also: % is scaled to controls: 0 for no effect and ±100 for the full control effect; nearly all actives have a fitted effect of over 75% in size
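Chemiluminescent proximity detection of H3K9 monomethylation, read after 10 min bead incubation in the dark. Reaction: 20 nM G9a, 500 nM biotin-H3K9 peptide, 20 uM SAM cofactor, 2 h, room temperature, following 15 min enzyme-compound preincubation.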
The depositor's hits bear a star; i = inactive; ? = inconclusive; nt = not tested or not shown; [ ] = another dose, or the depositor's remark. Compounds with a hit are over-represented: about 9% of the library has one in this group of screens. Calls follow the shape of the dose curve; as a rule, active = well fitted curve in the direction sought with a large enough effect; inconclusive = small, poorly fitted or top-dose-only effect, or another doubt; inactive = no such curve, though single readings can be large; an effect the other way counts as inactive or inconclusive. Potency is read from the fitted curve at half-maximal effect.

SMILES	PLK1 PBD inh	12-LOX inh	JMJD2A Tudor inh	BAZ2B inh	HP1b binding inh	G9a block
CC(C)CNC(=O)C(=O)Nc1ccc2cc[nH]c2c1	nt	35.5µM*	nt	nt	nt	nt
COc1cc(/C=N/O)cc(Br)c1OC	-21.4%	-12.2%	-18.8%[57.1 µM]	3.5%	67.3%	11.0%[59 µM]
COc1ccc(NC(=O)c2nc(-c3ccc(C)cc3)n3c2CCCCC3)cc1	nt	-10.1%	-23.0%	-27.7%	26.5%	?
Cc1sc2ncn(CC(=O)N(C)c3ccc(Br)cc3)c(=O)c2c1S(=O)(=O)N1CCC(C)CC1	nt	0.0%	-20.1%	-5.4%	9.3%	-35.2%[59 µM]
NC(=S)NN=C1c2cc(OCCN3CCOCC3)ccc2-c2ccc(OCCN3CCOCC3)cc21	-18.0%	nt	?	39.8µM*	?	31.6µM*
O=C(COc1ccc(Cl)cc1)Nc1ccc(NC(=O)c2ccco2)cc1	0.0%	-6.0%	2.1%	2.3%	16.9%	13.2%
CC1CCCC(C)N1CCCNC(=O)c1cc2c(s1)-c1ccccc1OC2 (stereo unspecified)	-2.7%	-27.1%	-0.3%	-0.3%	45.5%	28.4%
C/C(=N\NC(=O)C1CC1)c1cccnc1	2.3%	0.0%	-2.8%	5.8%	34.8%	8.2%[59 µM]
O=C(NC1CCCc2c1[nH]c1ccc(F)cc21)c1cccs1 (stereo unspecified)	nt	27.0%	nt	nt	nt	nt
O=C(CSc1nc(=O)n2ccccc2n1)Nc1cccc2ccccc12	-26.8%	-5.8%	?	-2.2%	14.9%	50.1µM*
Cc1ccc(O)c(NC(=O)C2CCCCC2)c1	-13.2%	-1.7%	-5.6%	5.4%	45.8%	nt
COc1ccc(Sc2ccccc2CN(C)C)cc1OC	-12.5%	7.8%	-10.3%	-3.1%	52.7%	-10.7%[59 µM]
CN(Cc1ccccc1)c1ncnc2ccc(Br)cc12	2.67µM*	nt	?	38.7%	46.3%	16.3%[59 µM]
CN1CCN(S(=O)(=O)c2ccc3ccccc3c2)CC1	-1.0%	435.8%	-19.7%	9.4%	33.7%	-9.4%
CC(=O)N1CCC(N2CCOC[C@H]2c2ncc(-c3cccc(F)c3)[nH]2)CC1	nt	-2.7%[176 µM]	nt	nt	nt	nt
CN1C(=O)[C@@H]2C[C@@H](CN2C2CCOCC2)Oc2ccccc21	nt	129.1%[176 µM]	nt	nt	nt	nt
O=C(COC(=O)c1ccc([N+](=O)[O-])s1)NCc1ccc(F)cc1	3.1%	-5.4%	4.5%	3.3%	34.5%	-14.1%[59 µM]
COc1ccc(/C=N/NC(=O)c2ccncc2)cc1[N+](=O)[O-]	-13.2%	0.3%	1.7%	-16.3%	40.2%	-2.9%
COCCNC(=O)COc1ccc(Nc2ccccc2)cc1	-8.1%	-4.6%	-20.7%	?	0.2%	50.1µM*
CCOc1ccc(C(=O)N/N=C/c2ccc(-c3ccc(S(=O)(=O)Nc4ncccn4)cc3)o2)cc1	-21.1%	6.0%	89.1µM*	79.4µM*	-6.3%	-7.3%[12.7 µM]
CCNC(=O)Nc1cc(S(=O)(=O)N2CCOCC2)ccc1N1CCCCC1	-0.7%	8.3%	nt	nt	nt	nt
COc1cc(/C=N/NC(=O)c2ccc(Cn3cc([N+](=O)[O-])cn3)o2)cc(Br)c1O	-16.0%	-6.4%	-10.8%[57.1 µM]	-28.4%	15.6%	8.91µM*
O=C(NCc1nnc(SCC(=O)N2CCN(c3ccccc3)CC2)o1)c1ccc(F)cc1	-20.9%	3.9%	-10.9%	-25.5%	62.8%	79.4µM*
CCN1CCN(Cc2ccc(OCc3ccccc3)c(OC)c2)CC1	-3.5%	?	-27.0%	-0.7%	21.6%	?
COc1ccc(NC(=O)N(C)C[C@H]2OCc3cnnn3CCCC(=O)N([C@@H](C)CO)C[C@H]2C)c(OC)c1	7.2%	-5.6%	nt	nt	nt	nt
SMILES	PLK1 PBD inh	12-LOX inh	JMJD2A Tudor inh	BAZ2B inh	HP1b binding inh	G9a block
Cc1ccc(/C=C(\NC(=O)c2ccccc2)C(=O)NCC2CCCO2)o1 (stereo unspecified)	-11.5%	8.3%	-7.4%	-12.2%	32.9%	56.2µM*
O=C1NCCCCCCN(Cc2ccncc2)[C@@H]2CN(S(=O)(=O)Cc3ccccc3)CC[C@@H]12	nt	10.2%	nt	nt	nt	nt
COc1cc(OC)c(OC)cc1/C=C1\CC(C)C/C(=C\c2cc(OC)c(OC)cc2OC)C1=O (stereo unspecified)	30.9%	?	20µM*	11.2µM*	?	31.6µM*
O=C(NCc1ccco1)C1CC(c2ccccc2)CN(C(=O)C2CCCC2)C1 (stereo unspecified)	nt	12.4%	nt	nt	nt	nt
CCN(CC)c1nc(N)c2c(N)n(-c3ccccc3C)c(=S)c(C#N)c2c1C#N	26.7µM*	0.0%	39.8µM*	-31.5%	?	-48.5%[2.33 µM]
O=C(O)c1cc(N/N=C/c2ccc(OCc3ccccc3)cc2)ccc1Cl	-24.4%	?	-19.6%	?	16.9%	22.4µM*
O=C(NNS(=O)(=O)c1ccc(F)cc1)c1cccc(O)c1	-4.8%	6.6%	25.1µM*	8.2%	11.7%	nt
O=C(Nc1ccc(F)cc1)c1ccc2ncsc2c1	-12.0%	?	-1.7%	-2.2%	45.2%	35.5µM*
Cc1ccccc1CC(=O)N1CCC2(CC1)NC(=O)N(c1cccc(F)c1)N2	nt	2.82µM*	nt	nt	nt	nt
Cc1cc(OC(C)C(=O)NCc2ccccn2)c2c(C)cc(=O)oc2c1 (stereo unspecified)	26.7µM*	4.5%	?	0.1%	16.4%	-3.9%
O=C1COc2ccc(C(=O)CCl)cc2N1	1.89µM*	?	-11.7%	-12.0%	37.6%	nt
CC1CCCC(C)N1/N=C/c1ccccc1F (stereo unspecified)	-2.6%	?	3.16µM*	50.1µM*	?	3.16µM*
CCCC(C)NC(C)C(=O)NC1CCCC1 (stereo unspecified)	1.8%	21.5%	?	6.1%	36.9%	21.2%
Cc1ccccc1-c1nc2cnccn2c1NCCC(=O)NCc1ccco1	nt	-15.8%	nt	nt	nt	nt
CCOC(=O)N1CCN(CC(O)COCc2ccccc2)CC1 (stereo unspecified)	1.9%	0.0%	-2.2%	4.0%	34.4%	2.0%

Screening results from PubChem BioAssay.
